{"source": "PubChem BioAssay AID878", "about": "(University of Pittsburgh Molecular Library Screening Center, 2007)", "note": "Screen size: about 200,000 compounds; about 65 (0.03%) were called active. This is one part of a sample in which actives are shown more often than they occur.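 How the source made its calls: active means activation of at least 50% relative to the plate's high and low controls in the primary single-dose screen; inactive means activation below 50%.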"}
{"assay": "compounds producing H2O2 with reducing agent – biochemical, NIH compound library profiling, artefact control for MLSCN library redox annotation, primary screen (AID 878);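 further: compound incubated with DTT at 0.8 mM final as the reducing agent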", "conditions": "DTT-dependent redox cycling H2O2, phenol red/HRP absorbance; at 10 µM; hits give high values; 100% = 100 µM peroxide control, 0% = buffer"}
{"molecule": "Cc1ccc(C)c(NC(=S)NNC(=S)Nc2ccc(C(C)C)cc2)c1", "activation": "-1.35% (inactive)"}
{"molecule": "CN(C)/C=C(/C(=O)c1ccc(F)cc1)S(=O)(=O)c1ccc(F)cc1", "activation": "-0.68% (inactive)"}
{"molecule": "COc1ccc(S(=O)(=O)N/N=C\\c2ccc(OC)c(COc3ccc(C)cc3[N+](=O)[O-])c2)cc1", "activation": "0.79% (inactive)"}
{"molecule": "CO/N=C/CC(=O)c1ccc(OC)cc1", "activation": "-0.35% (inactive)"}
{"molecule": "CCOC(=O)C1=C(c2ccc(OC)cc2)C(=O)c2ccccc2C1=O", "activation": "0.28% (inactive)"}
{"molecule": "O=C(CNC(=O)c1cc(=O)[nH]c2ccccc12)Nc1ccc(F)c(F)c1", "activation": "0.25% (inactive)"}
{"molecule": "CCN(CC)c1ccc([N+](=O)[O-])cc1C(=O)O", "activation": "0.13% (inactive)"}
{"molecule": "CC1Cc2ccccc2N1S(=O)(=O)c1c(N)n(C)c(=O)n(C)c1=O", "note": "(configuration not stated)", "activation": "-1.16% (inactive)"}
{"molecule": "COc1ccc([N+](=O)[O-])cc1NC(=O)c1ccc(N(Cc2ccccc2C)S(C)(=O)=O)cc1", "activation": "2.05% (inactive)"}
{"molecule": "CCCCN=C1C([N+](=O)[O-])=CC=C2C1=NC1(CCCCC1)N2O", "activation": "0.33% (inactive)"}
{"molecule": "O=S(=O)(c1ccc(F)cc1)N1CCN(C(=S)NCc2ccco2)CC1", "activation": "-0.47% (inactive)"}
{"molecule": "COc1cc(NC(=S)NCc2ccco2)c(OC)cc1Cl", "activation": "-0.01% (inactive)"}
{"molecule": "CCOC(=O)NC(=O)C(=CNc1cccc(OC)c1)C(=O)NC(=O)OCC", "activation": "-0.29% (inactive)"}
{"molecule": "C=CCn1nc(-c2ccccc2)c2c(C)onc2c1=O", "activation": "-0.48% (inactive)"}
{"molecule": "CCc1cccc(C)c1NC(=O)COC(=O)Cc1ccsc1", "activation": "-0.34% (inactive)"}
{"molecule": "COc1ccc(CS(=O)/C(Cl)=C(/Cl)C(=O)Nc2ccc(OC)nc2)cc1", "note": "(configuration not stated)", "activation": "0.27% (inactive)"}
{"molecule": "Cc1cc(CNCc2c(C(=O)N(C)Cc3ccccc3)nc3ccccn23)nn1C", "activation": "-1.78% (inactive)"}
{"molecule": "N#Cc1c(NC(=O)c2ccc(N3CCOCC3)c([N+](=O)[O-])c2)sc2c1CCCC2", "activation": "0.09% (inactive)"}
{"molecule": "COCCCn1c(SCC(=O)Nc2ccccc2)nnc1-c1ccncc1", "activation": "0.72% (inactive)"}
{"molecule": "Cc1cccc(OC(=O)c2sc3ncn(C)c(=O)c3c2C)c1", "activation": "0.69% (inactive)"}
{"molecule": "Cc1nn(CC(=O)NCc2ccccn2)c(C)c1[N+](=O)[O-]", "activation": "0.55% (inactive)"}
{"molecule": "CCN(CC)CCCNC(=O)Cn1cnc2sc(C)c(S(=O)(=O)N3CCN(c4ncccn4)CC3)c2c1=O", "activation": "-0.75% (inactive)"}
{"molecule": "COc1ccc(CCNC(=O)/C(C#N)=C2\\N=C(NC(=O)c3cccs3)c3ccccc32)cc1", "activation": "0.35% (inactive)"}
{"molecule": "CCN1CCN(CC(=O)c2cc(OC)c(OC)c(OC)c2)CC1", "activation": "-2.87% (inactive)"}
{"molecule": "COc1ccc(CCNC(=O)C(=O)NCc2ccccc2C)cc1OC", "activation": "-0.24% (inactive)"}
{"molecule": "O=C(N/N=C/c1ccco1)c1ccc(C(=O)N/N=C/c2ccco2)o1", "activation": "-0.77% (inactive)"}
{"molecule": "CC(Nc1ccccc1)c1cccnc1", "note": "(configuration not stated)", "activation": "-1.74% (inactive)"}
{"molecule": "CC(=O)N1Cc2ccccc2CC1C(=O)O", "note": "(configuration not stated)", "activation": "0.61% (inactive)"}
{"molecule": "COc1ccc2nc(Nc3nc(-c4ccncc4)cs3)sc2c1", "activation": "-0.22% (inactive)"}
{"molecule": "COC(=O)/C=C\\C(=O)Nc1cccc([N+](=O)[O-])c1", "activation": "0.27% (inactive)"}
{"molecule": "O=C(Nc1cccc(C(F)(F)F)c1)c1ccc(N2CCNCC2)c([N+](=O)[O-])c1", "activation": "2.54% (inactive)"}
{"molecule": "O=C(Nc1cccc(S(=O)(=O)N2CCCCC2)c1)c1ccc2c(c1)OCO2", "activation": "-0.11% (inactive)"}
{"molecule": "Cc1ccc(CNC(=O)COc2ccc3c(c2)CCC3)cc1", "activation": "-0.27% (inactive)"}
{"molecule": "COc1ccc(C2=NN(c3ccccc3)C(c3cccs3)C2)cc1", "note": "(configuration not stated)", "activation": "0.96% (inactive)"}
{"molecule": "Cc1ccccc1NC(=O)c1ccc(COc2ccc3c(C)cc(=O)oc3c2)cc1", "activation": "0.57% (inactive)"}
{"molecule": "CC(CC(=O)O)CC(=O)NNC(=O)c1cccc(Br)c1", "note": "(configuration not stated)", "activation": "0.78% (inactive)"}
{"molecule": "CC(C)NC(=O)c1ccccc1S(=O)c1ccccc1C#N", "note": "(configuration not stated)", "activation": "0.13% (inactive)"}
{"molecule": "CN(c1ccc2nc3ccccc3c(=O)n2n1)C1CCCCC1", "activation": "-0.26% (inactive)"}
{"molecule": "Cc1noc(C)c1COc1ccc2ccc(=O)oc2c1", "activation": "-0.19% (inactive)"}
{"molecule": "Cc1ccc(OCC(=O)OC(C)CN(C)Cc2ccccc2)cc1", "note": "(configuration not stated)", "activation": "-0.15% (inactive)"}
{"molecule": "CCOCCCNC(=O)C(NC(=O)c1ccc(=O)[nH]c1)c1ccc(Cl)cc1", "note": "(configuration not stated)", "activation": "-3.26% (inactive)"}
{"molecule": "CCOc1ccc(N(CC(=O)NC2CCCCCC2)S(=O)(=O)c2c(C)[nH]c(=O)[nH]c2=O)cc1", "activation": "-0.79% (inactive)"}
{"molecule": "Oc1cccc2ccc(/C=C/c3ccc(Br)s3)nc12", "activation": "-0.18% (inactive)"}
{"molecule": "O=C(c1cccs1)n1nc(NCc2ccccc2)nc1NCc1ccccc1", "activation": "-0.21% (inactive)"}
{"molecule": "CCOC(=O)C1=C(CN2CCCCCC2)NC(=O)NC1c1cccc([N+](=O)[O-])c1", "note": "(configuration not stated)", "activation": "-10.2% (inactive)"}
{"molecule": "Cc1ccc(CC(=O)Nc2ccc(OC(F)F)c(Cl)c2)cc1C", "activation": "0.61% (inactive)"}
{"molecule": "O=c1c2ccccc2c(-c2ccccc2)nn1-c1ccccn1", "activation": "-0.18% (inactive)"}
{"molecule": "CCC(NC(=O)c1ccccc1NC(=O)c1ccccc1)C(=O)NNC(=O)CSc1nc2ccccc2o1", "note": "(configuration not stated)", "activation": "-0.15% (inactive)"}
{"molecule": "COc1cc(CC(=O)N/N=C/c2ccccc2)c([N+](=O)[O-])cc1OC", "activation": "-0.77% (inactive)"}
{"molecule": "CCN1C(=O)/C(=c2\\s/c(=C3\\Sc4ccccc4N3C)c(=O)n2C)N(C)C1=S", "activation": "-0.11% (inactive)"}
{"molecule": "O=C(C1CC1)N1N=C2CCCCC2C1(O)C(F)(F)F", "note": "(configuration not stated)", "activation": "-0.33% (inactive)"}
{"molecule": "O=C(CSc1ncn[nH]1)NCc1ccc2c(c1)OCO2", "activation": "-2.24% (inactive)"}
{"molecule": "COc1ccc(C(=O)Nc2sc(C)c(C)c2CN2CCOCC2)cc1", "activation": "-0.23% (inactive)"}
{"molecule": "COc1ccc(Cl)cc1-n1c(C)cc(C(=O)OCC(=O)N2CC(=O)Nc3ccccc32)c1C", "activation": "0.04% (inactive)"}
{"molecule": "C=CCNC(=S)NNC(=O)COc1c(Cl)cc(Cl)cc1Cl", "activation": "0.34% (inactive)"}
{"molecule": "COc1ccc(/C=C(\\C#N)C(=O)ONC2=NCCCCC2)cc1", "activation": "-1.95% (inactive)"}
{"molecule": "COC(=O)/C(C#N)=C/c1occc1C", "activation": "-0.05% (inactive)"}
{"molecule": "Cc1cc(NC(=O)CSc2nc3c(cc2C#N)CCCCC3)no1", "activation": "-0.92% (inactive)"}
{"molecule": "COc1cc(/C=C/C(=O)OCC(=O)NC(=O)NCc2ccccc2)ccc1OCC#N", "activation": "-0.39% (inactive)"}
{"molecule": "C/[N+]([O-])=C\\c1ccc([N+](=O)[O-])o1", "activation": "0.48% (inactive)"}
{"molecule": "CCn1ccnc1CN1CCCC(C(=O)c2ccc3c4c(cccc24)CC3)C1", "note": "(configuration not stated)", "activation": "-1.32% (inactive)"}
{"molecule": "CCC(=O)N(Cc1cc2ccccc2[nH]c1=O)c1ccc(OC)cc1", "activation": "-0.34% (inactive)"}
{"molecule": "COC(=O)c1ccccc1NS(=O)(=O)c1ccc2[nH]c(=O)[nH]c2c1", "activation": "0.27% (inactive)"}
{"molecule": "O=C1c2cccc3c([N+](=O)[O-])ccc(c23)C(=O)N1CC1CCCO1", "note": "(configuration not stated)", "activation": "-0.67% (inactive)"}
{"molecule": "Cc1cc(NC(=O)CN2C(=O)NC(CCc3ccccc3)C2=O)no1", "note": "(configuration not stated)", "activation": "-0.88% (inactive)"}
{"molecule": "O=C(N/N=C1\\CCSC1)c1cc(Cl)ccc1O", "activation": "-0.43% (inactive)"}
{"molecule": "O=C(NC(=S)Nc1ccc(NC(=O)c2cccs2)cc1)c1ccc([N+](=O)[O-])cc1", "activation": "0.63% (inactive)"}
{"molecule": "CCC(O)C1CCN(Cc2cn(-c3ccc(OC)cc3)nc2-c2cccc(F)c2)CC1", "note": "(configuration not stated)", "activation": "-1.12% (inactive)"}
{"molecule": "Cc1ccc(-n2c(SCC(=O)N/N=C/C=C/c3ccccc3[N+](=O)[O-])nc3ccccc3c2=O)cc1", "activation": "0.36% (inactive)"}
{"molecule": "CCc1ccc(CN(C)C(=O)CCc2nnc(-c3ccc(-c4ccccc4)cc3)o2)nc1", "activation": "-1.14% (inactive)"}
{"molecule": "COC(=O)c1c(C)[nH]c(C(=O)/C=C/c2ccc(Cl)cc2)c1C", "activation": "0.44% (inactive)"}
{"molecule": "CCc1cccc(OC2OC(CO)C(O)C(O)C2NC(C)=O)c1", "note": "(configuration not stated)", "activation": "-0.96% (inactive)"}
{"molecule": "CCN(CC(=O)NCc1cccs1)S(=O)(=O)c1ccc(NC(C)=O)cc1", "activation": "-2.2% (inactive)"}
{"molecule": "O=C(Nc1ccccc1)c1cc2ccccc2[nH]1", "activation": "-0.39% (inactive)"}
{"molecule": "Oc1ccc(/C=N/Nc2ccc(C(F)(F)F)cn2)cc1O", "activation": "-2.05% (inactive)"}
{"molecule": "FC(F)(F)c1cccc(Cc2noc(CN3CCC(N4CCCCC4)CC3)n2)c1", "activation": "0.44% (inactive)"}
{"molecule": "CCn1c(=O)c(=O)n(CC)c2cc(S(=O)(=O)N3CCc4ccccc43)ccc21", "activation": "-1.27% (inactive)"}
{"molecule": "CCCOc1ccc(NC(=O)CC2C(=O)N(C)C(=S)N2Cc2ccc3c(c2)OCO3)cc1", "note": "(configuration not stated)", "activation": "-0.41% (inactive)"}
{"molecule": "CNc1ccc(SC#N)cc1", "activation": "-1.28% (inactive)"}
{"molecule": "CCOC(=O)c1c(N)nn(C(=O)c2ccccc2)c1-c1ccccc1", "activation": "-2.05% (inactive)"}
{"molecule": "CCc1nnc(NC(=O)C2CC(=O)N(c3ccc4c(c3)OCCO4)C2)s1", "note": "(configuration not stated)", "activation": "0.21% (inactive)"}
{"molecule": "Cc1ccc(C)c(OCC(=O)N2CCN(C(=O)c3ccco3)CC2)c1", "activation": "-0.33% (inactive)"}
{"molecule": "Cc1ccccc1-n1nnnc1SCCCC(=O)c1ccc(F)cc1", "activation": "0.87% (inactive)"}
{"molecule": "CCCCNC(=O)CCn1c(=O)c2ccccc2n(Cc2cc(C)ccc2C)c1=O", "activation": "0.21% (inactive)"}
{"molecule": "O=C(CN1CCCCCC1)Nc1ccc(Br)cc1Br", "activation": "0.33% (inactive)"}
{"molecule": "Cc1ccc(OCC(=O)Nc2cccc3c2CCCC3)cc1C", "activation": "1.68% (inactive)"}
{"molecule": "Cc1cc(C)cc(NC(=O)N2CCCCCCC2)c1", "activation": "-0.28% (inactive)"}
{"molecule": "O=C(Oc1cccc(N2C(=O)C3C4c5ccccc5C(c5ccccc54)C3C2=O)c1)c1ccco1", "note": "(configuration not stated)", "activation": "0.92% (inactive)"}
{"molecule": "CC(C)Cn1c(N)c(C(=O)COC(=O)CN2C(=O)C3CC=CCC3C2=O)c(=O)n(C)c1=O", "note": "(configuration not stated)", "activation": "-0.26% (inactive)"}
{"molecule": "CNC(=O)C(=O)N/N=C/c1ccccn1", "activation": "0.83% (inactive)"}
{"molecule": "CCOC(=O)c1c(C)[nH]c(=S)c(C#N)c1-c1ccccc1", "activation": "-0.47% (inactive)"}
{"molecule": "C=CCN(Cc1nc(-c2cc(OC)c3c(c2)OCO3)oc1C)C1CCS(=O)(=O)C1", "note": "(configuration not stated)", "activation": "-0.18% (inactive)"}
